Bioassay records: PubChem BioAssay, National Center for Advancing Translational Sciences (NCATS)
Only a selection was taken, and hits are over-represented in it overall.
Pf Dd2 inh: qHTS Primary assay for Inhibitors of Plasmodium falciparum Dd2 growth in vitro; 4.3% of 120,000 active; P. falciparum Dd2 growth, SYBR Green, 72 h; Potency, µM (top dose mostly 28.9 µM), without a hit: at the top dose activity, negative = inhibition, most hits filed as inhibitors; active = well fitted inhibition curve with a large enough effect;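 note: plate controls were DMSO vehicle for no effect and reference drug for full effect; nearly all actives have a fitted effect of over 65% in size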
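Infected erythrocytes (Dd2, 0.3% parasitemia, 2.5% hematocrit final) are added to compound in RPMI-1640/Albumax II medium, grown 72 h at 37C in low oxygen, then lysed with saponin/Triton-X containing SYBR Green and read by fluorescence.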
The depositor's hits bear a star; i = inactive; [ ] = another dose, or the depositor's remark. Potency is the fitted concentration of half-maximal effect.

SMILES	Pf Dd2 inh
CN(C)CCNC(=O)c1cc2c(n1C)CCN(Cc1ccccc1)C2	13µM*
O=C(Nc1ccc2c(N3CCCC3)ncnc2c1)c1ccccc1Br	13µM*
O=C1NCc2ccccc2CC12CCCN2Cc1ccc(F)cc1F (stereo not given)	0%
Cc1cc(Cl)ccc1-c1cccc(CN)c1	14µM*
CCc1[nH]nc(C(=O)N2CCC3(CC2)C(=O)NCCN3C)c1C	3%
CCOC(=O)c1[nH]c2c(c1Cc1ccccc1C)C(=O)CC(c1ccccc1)C2 (stereo not given)	8.9µM*
COCCC(=O)N1CCCCCNC(=O)[C@@H]2CCCC[C@@H]21	-1%
O=C(C1CCC1)N1CCOc2ccc(CN3CCc4ccccc4C3)cc2C1	10µM*
O=C(NC1CCCC1)N1CCCCC12Cc1ccccc1NC2=O (stereo not given)	-2%[44.1 µM]
CN1[C@@H](CCC(=O)NCc2cccs2)CNC(=O)[C@@H]2[C@H]1CCN2Cc1ccc(S(C)(=O)=O)cc1	i
CC(=O)N1c2ccc(S(=O)(=O)NCc3ccccc3Cl)cc2CC1C (stereo not given)	66%
Cc1ccc(C)c(-n2cc(CN(C)CCO)c(-c3ccccc3)n2)c1	-18%
NCc1ccc(Oc2ccc(F)c(Cl)c2)cc1	-26%[44.1 µM]
CC(=O)N1CCOc2cc(S(=O)(=O)Nc3cc(C(F)(F)F)ccc3Cl)c(C)cc21	26%
CN(C)CCNC(=O)c1ccc2nc(CCc3ccccc3)oc2c1	23%
Cc1noc(C)c1-c1cc2cc(CO)oc2c(NCC2CCOCC2)n1	i
Cc1nc(-c2ccccc2Br)cc([C@H]2CN3CC[C@H]2C[C@@H]3CNC(=O)CSCC(=O)O)n1	-19%
CCC(Cn1cnc(-c2ccccc2)c1-c1ccc(C#N)cc1)N1CCN(C)CC1 (stereo not given)	8.9µM*
CC1Cc2cc(S(=O)(=O)NCc3ccccc3)ccc2N1C(=O)C1CCC1 (stereo not given)	3.5µM*
COC[C@@H]1[C@H](C(=O)Nc2ccc(N3CCOCC3)cc2)CCC(=O)N1C	i
Cc1cn2nc(C(=O)NCc3cc(F)cc(F)c3)cc2c(=O)[nH]1	10%
CCCSc1oc(-c2cccs2)nc1S(=O)(=O)c1ccc(C)cc1	-21%
O=C(c1ccc(Cl)cc1)N1CC2(CCN(Cc3ccc(Cl)cc3)CC2)Cc2ccccc21	13µM*
CC(=O)N1CC2(CCN(Cc3ccccn3)CC2)Cc2ccccc21	-12%
CCC1(C(=O)Nc2cccc(OC)c2)CCCCC(=O)N1 (stereo not given)	14%
SMILES	Pf Dd2 inh
NCCc1cccc(CN2CCC(Oc3cccc(F)c3)CC2)c1	10µM*
CNC(C)c1ccncc1 (stereo not given)	5%[44.1 µM]
CCOC(=O)C1=C(C)N=C2SCCC(=O)N2C1c1ccc(OCc2ccccc2)cc1 (stereo not given)	61%
Cc1cc(Br)ccc1NC(=O)C1CCN(S(=O)(=O)c2ccc(Br)s2)CC1	-18%
CNC(=O)[C@@H]1C[C@H](Oc2cccnc2)CN1C(=O)c1nccc2ccccc12	4%
COc1cc(CN2CCC([C@@H]3CNC[C@H]3CO)CC2)cc(OC)c1	19%
Cc1nc(-c2ccccc2Br)cc([C@H]2CN3CC[C@H]2C[C@@H]3CNC(=O)c2ccco2)n1	-6%
Cc1cc(F)ccc1-c1cccc(COc2cnc3c(ccn3CC(=O)O)c2)c1	i
NC(=O)[C@@H]1CN(C(=O)c2cccc(F)c2)C[C@H]1COc1ccccc1	-24%
CN(C)[C@@H]1CN(Cc2cccc(C#N)c2)CC[C@@H]1CNC(=O)C1CC1	i
CCN1C(=O)C2CC3(CCN(Cc4cn(C)c5ccc(OC)cc45)CC3)CN2C1=O (stereo not given)	i
CC1=C[C@@H](CN2CCC(C(N)=O)CC2)[C@H](C(C)C)C[C@H]1Cc1nnc(-c2ccc(N(C)C)cc2)o1	3.5µM*
Cc1cnc(CC2CCN(S(=O)(=O)c3cn(C)cn3)C2)n1Cc1ccccc1 (stereo not given)	-19%
Cc1ccc(C(=O)N2CCN(c3cc(-c4cccs4)[nH]n3)CC2)c(C)c1	i
Cc1ccc(NC(=O)N2CCCC(c3nccn3Cc3ccncc3)C2)cc1C (stereo not given)	3%
CC(=O)N1c2ccc(S(=O)(=O)NCC3CCC(C(=O)Nc4ccc(F)cc4)CC3)cc2CC1C (stereo not given)	i
Cc1sc2ccn(C)c(=O)c2c1C(=O)NCc1cccc(F)c1	-13%
CC(C)N1CCC(OCCCNC(=O)C2CCN(c3cnn(C)c(=O)c3)C2)CC1 (stereo not given)	14%
CC(C)c1nc2nccc(-c3cccs3)n2n1	i
COC(=O)[C@@H]1Cc2ncn(C(C)C)c2CN1S(=O)(=O)c1cccc2cccnc12	-21%[44.1 µM]
Cc1oc(C(O)c2ccccc2)nc1C(=O)Nc1ccc2c(c1)NC(=O)CO2 (stereo not given)	10µM*
CC(C)CCC(=O)N1CC(C(=O)N(C)C)C2(CCOCC2)C1 (stereo not given)	7%
Cc1scc(CN2CCN(c3ccc(F)cc3)CC2)c1C	-16%
Cc1cccc(NC(=O)N2CCC(CCNC(=O)c3cnccn3)CC2)c1	-13%
CSc1cccc(NC(=O)NC[C@H]2C[C@@H]3CCN2C[C@@H]3CN2CCN(c3ncccn3)CC2)c1	i
SMILES	Pf Dd2 inh
C#C[C@H]1CN2CC[C@H]1C[C@@H]2COC(=O)Nc1ccc(Br)cc1	i
COc1ccccc1C(=O)N1CCC(CCOc2ccncc2)C1 (stereo not given)	8%
O=C(CC(F)(F)F)N1CCOc2ccc(CN3CCc4ccccc4C3)cc2C1	i
O=C(Nc1ccc2c(c1)OCO2)C1CCc2sc(C(=O)N3CCCC3)cc2C1 (stereo not given)	i
O=C(C1CCOC1)N1CC(Oc2ccc(-c3nc(-c4ccccc4)no3)cc2)C1 (stereo not given)	-19%[5.79 µM]
Cc1ccccc1[C@H]1[C@@H](C(=O)NCCC(=O)O)C[C@@](C)(C(=O)O)N1C	15%
Cc1noc(C)c1CC(=O)N1CCCC(Cc2nc(C3CCOCC3)no2)C1 (stereo not given)	50%
O=C(Nc1nncs1)C1CC(=O)N(c2n[nH]c3cc(Br)ccc23)C1 (stereo not given)	-26%
CCc1ccc(S(=O)(=O)N2CC(F)(F)C[C@H]2c2nnc(C)o2)cc1	18%
O=C(N[C@@H]1COCC[C@@H]1OCc1ccccc1)c1n[nH]c2c1COCC2	-6%
CN(Cc1ccc2nsnc2c1)C(=O)c1ccc(N2CCCC2=O)cc1	13%
CC(C)NC(=O)c1ccccc1OCC1CCCN(C2CCCC2)C1 (stereo not given)	-6%
O=C(Cc1cccnc1)NCC(=O)N1CCCCCCNC(=O)CC1c1ccccc1 (stereo not given)	-1%
COc1cccc(S(=O)(=O)N2CCN(C3CCN(CCC(C)C)C3=O)CC2)c1 (stereo not given)	-29%
Cc1noc2c(N3CC[S+](=O)([O-])CC3)cc(-c3cccs3)nc12	-22%[44.1 µM]
COc1ccc(NC(=O)c2cc(C3CC3)nc3c2c(C)nn3-c2ccccc2)cc1OC	13%
CC[C@H]1CN2CC[C@H]1C[C@@H]2CNC(=O)Nc1cccc(C#N)c1	i
CCC(O)c1cc2c(cc1NC(=O)c1cccc(Br)c1)OCCO2 (stereo not given)	11µM*
CCn1c(=O)n(CC)c2cc(N3CCCCC3)c(NC(=O)Nc3ccccc3C(F)(F)F)cc21	10µM*
CCC(=O)N1CCN(C2CCN(CCOC)C2=O)CC1 (stereo not given)	-6%
CSc1cccc(NC(=O)NC[C@H]2C[C@@H]3CCN2C[C@@H]3CN(C)c2ccccc2)c1	8.9µM*
Cc1noc(C)c1CCC(=O)NC1CCCc2c1[nH]c1ccc(F)cc21 (stereo not given)	11µM*
